TbREL1 inh – TbREL1 inhibition, primary screen. inhibition, % at 9.66 µM. TbREL1 RNA ligation, FRET fluorescence. hit rate 0.49% among 89,000. P86926;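 active = inhibition above the mean inhibition across all screened compounds plus 3 SD, cut at about 11% in these data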;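 also: 0% = plate median of test wells and 100% = NSC42067 control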
Target sequence (P86926 whole entry, looked up): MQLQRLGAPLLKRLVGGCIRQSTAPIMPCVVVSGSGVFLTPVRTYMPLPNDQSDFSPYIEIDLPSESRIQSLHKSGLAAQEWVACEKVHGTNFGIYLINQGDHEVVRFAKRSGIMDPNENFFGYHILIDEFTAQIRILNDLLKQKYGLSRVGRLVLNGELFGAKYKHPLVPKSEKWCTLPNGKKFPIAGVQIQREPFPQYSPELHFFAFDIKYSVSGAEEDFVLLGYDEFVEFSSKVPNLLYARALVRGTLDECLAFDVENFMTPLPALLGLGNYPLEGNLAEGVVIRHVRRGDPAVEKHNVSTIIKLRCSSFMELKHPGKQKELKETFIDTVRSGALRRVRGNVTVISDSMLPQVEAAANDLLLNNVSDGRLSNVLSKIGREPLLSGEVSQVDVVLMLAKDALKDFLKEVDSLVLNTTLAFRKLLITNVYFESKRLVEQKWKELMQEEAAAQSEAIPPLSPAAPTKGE
TbREL1 conf – TbREL1 inhibition, confirmation. shares compounds with TbREL1 inh. TbREL1 RNA ligation, FRET fluorescence. inhibition, % at 9.66 µM. hit rate 37% among 390. AID 1117282;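 active = mean inhibition across replicates above a set limit taken from the earlier primary screen, cut at about 11% in these data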;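 also: 0% = REL1 with substrate and DMSO and 100% = REL1 plus control inhibitor NSC42067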
* = called active by the depositor. Many of the other results were omitted from the sample, so hits are more common in it than they were.

SMILES	TbREL1 inh	others
COc1cc(/C=C/C(=O)c2ccccc2)cc(OC)c1OC	-4
CCOC(=O)[C@]12CCCC=C1N(CCC1=CCCCC1)C(=O)[C@H](CC(=O)NCc1cccs1)C2	-2
COC(=O)C1=C(C)N(Cc2ccccc2)C(=NCc2ccccc2)N[C@H]1c1ccccc1	5
O=C(CN1CCN(S(=O)(=O)c2ccc(F)cc2)CC1)Nc1ccccc1C(=O)NC1CC1	-1
O=C(NCc1cccs1)C1CCN(S(=O)(=O)c2cccc3ccccc23)CC1	7
CC(=O)Nc1ccc(NC(=O)CSc2nnc(-c3n[nH]c4c3CCC4)n2N)cc1	1
O=C(Nc1nccs1)c1ccccn1	15*	TbREL1 conf=5
CC1CCN(CCCNS(=O)(=O)c2cc3c(cc2Br)CCN3C(=O)C2CC2)CC1	-1
CN(C)CCNC(=O)/C=C/c1cn(-c2ccccc2)nc1-c1cc2ccccc2oc1=O	12*	TbREL1 conf=4
Cc1ccc(C)c(CC(=O)N2CCCCC2c2cc(C(=O)Nc3ccc(F)c(Cl)c3)no2)c1 (stereo unspecified)	-1
CCCCOc1ccc(C(=O)NC2CCCCN(CCC)C2=O)cc1 (stereo unspecified)	-2
Cc1ccc(CN[C@@H]2CC[C@@]34CCCN3C(=O)CCC[C@H]4C2)o1	0
CCOC(=O)c1cc2c(C)n(-c3ccc(N(C)C)cc3)c(C)c2cc(C(=O)OCC)c1=O	-1
Nn1c(SCC(=O)N2CCOCC2)nnc1-c1n[nH]c2c1CCC2	-6
CCN1CCCCC(NC(=O)c2ccccc2OC)C1=O (stereo unspecified)	8
CSc1ccccc1NC(=O)CN(C)CC(=O)Nc1c(F)cccc1F	16*	TbREL1 conf=9
Cc1cccc(Cn2cc(COC(=O)N3CCOCC3)nn2)c1	3
CCOC(=O)C1=CCN(S(=O)(=O)c2ccc(C)cc2)C1c1ccc(C(C)C)cc1 (stereo unspecified)	2
O=S1(=O)c2ccc(N3CCC[C@@H]3CO)cc2O[C@@H]2CCN1C2	0
COC(=O)C1=C(C)N(Cc2cccc(C(F)(F)F)c2)C(=NCc2ccccc2C(F)(F)F)NC1c1ccccc1C(F)(F)F (stereo unspecified)	16*	TbREL1 conf=24*
Cc1ccc(-n2c(SCC(=O)Nc3cccc4ccccc34)nnc2-c2cccs2)cc1	0
CCOc1cccc2sc(N(CCCN(C)C)C(=O)c3ccc(S(=O)(=O)N4CCCCCC4)cc3)nc12	15*	TbREL1 conf=8
CC(C)(C)c1ccc(-c2nnc3n2N=C(c2ccc(-c4ccccc4)cc2)CS3)cc1	0
Cc1nc2ccc(NS(=O)(=O)c3ccc(F)cc3F)cc2s1	2
COc1ccc(-c2nnc(SCC(=O)Nc3ccc(S(=O)(=O)Nc4nccs4)cc3)n2-c2ccc(OC)cc2)cc1	-5
SMILES	TbREL1 inh	others
CN(C(=O)c1ccccc1C(=O)OCC(=O)c1ccc(F)cc1)c1ccccc1	-1
Cc1ccc(-c2cc(C(=O)NN=Cc3ccc(-c4ccccc4)cc3)[nH]n2)cc1C	-1
O=S(=O)(c1cccs1)N1CCC(c2cn3ccccc3n2)CC1	1
CCC[C@H]1[C@@H](NCC2CCCCC2)CC[C@@]23CCCN2C(=O)CCC[C@@H]13	2
COC(=O)C1=C(C)N(Cc2ccc(F)cc2)C(=S)NC1c1ccccc1 (stereo unspecified)	-8
O=C(NCCc1c[nH]c2ccccc12)OCc1cn(-c2ccccc2Cl)nn1	-1
COc1ccc(C[C@H]2CN3C(=NC[C@H]3Cc3ccccc3)N2CCNC(=O)CCC2CCCCC2)cc1	11*	TbREL1 conf=19*
Nc1ccc(Oc2ccc3c(c2)OCO3)cc1	-3
COC(=O)[C@]12C[C@H](CC(=O)NCc3ccccc3)C(=O)N(Cc3ccc4c(c3)OCO4)C1=C[C@H](C(C)C)O[C@@H]2C1CC1	-1
O=S1(=O)c2c(NCc3ccco3)cccc2Oc2ccccc2CN1Cc1cn(Cc2ccc(Cl)cc2)nn1	8
COc1ccc(C(=O)CSc2nnc(-c3cccc(Cl)c3)n2Cc2ccco2)cc1	-2
CCC[C@H]1[C@@H](OC(=O)NCc2ccc(Cl)c(Cl)c2)CC[C@@]23CCCN2C(=O)CCC[C@@H]13	13*	TbREL1 conf=0
O=C(NCc1cc(C(F)(F)F)ccc1Cl)c1cccc2c1C(=O)c1ccc(N3CCCCC3)cc1S2(=O)=O	41*	TbREL1 conf=4
Cn1c(=O)c(=O)n(C)c2cc(S(=O)(=O)N3CCN(CCO)CC3)ccc21	6
ON=C(c1ccccc1)c1ccc2c3c(cccc13)CC2	12*	TbREL1 conf=3
CCCCC(=O)Nc1ccc(C(=O)NCC2COc3ccccc3O2)cc1 (stereo unspecified)	0
O=C(c1ccc2c3c(cccc13)CC2)C1CCCN(Cc2ccncc2)C1 (stereo unspecified)	6
COC(=O)C1CCN(C(=O)CN2CCC(C(=O)c3ccc(C)cc3)CC2)CC1	-3
COC(=O)C1CN(CCO)CCS(=O)(=O)N1Cc1cn(Cc2cccc(Cl)c2)nn1 (stereo unspecified)	9
C/C(CC(=O)Nc1ccccn1)=N\NC(=O)c1ccc2ccccc2c1	0
C=CCn1c(COc2ccccc2)nnc1SCC(=O)Nc1ccc(S(=O)(=O)Nc2cc(C)nc(C)n2)cc1	-3
COC(=O)C1=C(C)N(CCCC(=O)O)C(=O)NC1c1ccc(C(F)(F)F)cc1 (stereo unspecified)	1
O=C(O)CN1C(=O)C2C3C=CC(C2C1=O)C1C(=O)N(CC(=O)O)C(=O)C31 (stereo unspecified)	4
O=C(N1CCC(C(O)(c2ccccc2)c2ccccc2)CC1)n1ncc(C(O)(c2ccccc2)c2ccccc2)n1	-3
[S-]c1nnc(-c2ccc(Br)cc2)n1-c1ccccc1.[Zn+2]	23*	TbREL1 conf=17*
SMILES	TbREL1 inh	others
COC(=O)[C@]12C[C@H](CC(=O)N3CCCCC3)C(=O)N(Cc3ccc(Cl)cc3Cl)C1=C[C@H](C(C)(C)C)O[C@@H]2C	10
O=C(Nc1nc(-c2ccco2)c(-c2ccco2)s1)c1cnccn1	20*	TbREL1 conf=3
COC(=O)C1=C(C)N(Cc2ccc(C(F)(F)F)cc2)C(=NCc2ccc(OC)cc2)NC1c1ccccc1C(F)(F)F (stereo unspecified)	17*	TbREL1 conf=14*
CCc1ccccc1NC(=O)c1cc(C)nn1-c1ccccc1	0
O=C(Nc1ccncc1)C1CCCN(S(=O)(=O)c2cccc3cccnc23)C1 (stereo unspecified)	-4
O=C1CCC[C@H]2C[C@H](NCc3ccc(Cl)c(C(F)(F)F)c3)CC[C@]23CCCN13	4
O=c1[nH]c2cc(Br)c(Br)nc2[nH]1	0
COC(=O)C1=C(C)N(Cc2ccccc2)C(=S)NC1c1ccc(Cl)cc1 (stereo unspecified)	-8

Screening data from PubChem.
